Experimental data: PubChem BioAssay (NCATS)
Records with an inconclusive call do not appear. The source made the active and inactive calls. The call rests on the fitted dose curve; in most records, active means well fitted cell-killing curve with a large enough effect; inconclusive means small, poorly fitted or top-dose-only effect, or effect the other way; inactive means flat fitted curve, though single readings scatter.

Key:
Test in all cases: Primary qHTS to identify gynecologic anti-cancer compounds using libraries of approved drugs and bioactive compounds (AID 1345084); further: nearly all actives have a fitted effect of over 55% in size
C33A = conditions: Gynecologic cancer cell panel viability, ATPlite luminescence, 48 h; series mostly up to 57.5 µM
Outline: (§1)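 Cells, 1,000 per well, plated 16 h, then exposed 48 h at 37 C to compounds. Viability by ATPlite luminescence after 15 min at room temperature.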

CASKI = conditions: Gynecologic cancer cell panel viability, ATPlite luminescence, 48 h; series mostly up to 57.5 µM
Outline: as §1

Es-2 = conditions: Gynecologic cancer cell panel viability, ATPlite luminescence, 48 h; series mostly up to 57.5 µM
Outline: as §1

HeLa = conditions: Gynecologic cancer cell panel viability, ATPlite luminescence, 48 h; series mostly up to 57.5 µM
Outline: as §1

Hek293T = conditions: Gynecologic cancer cell panel viability, ATPlite luminescence, 48 h, control line for the selectivity index; series mostly up to 57.5 µM
Outline: as §1

JEG-3 = conditions: Gynecologic cancer cell panel viability, ATPlite luminescence, 48 h; series mostly up to 57.5 µM
Outline: as §1

OV90 = conditions: Gynecologic cancer cell panel viability, ATPlite luminescence, 48 h; series mostly up to 57.5 µM
Outline: as §1

PA-1 = conditions: Gynecologic cancer cell panel viability, ATPlite luminescence, 48 h; series mostly up to 57.5 µM
Outline: as §1

SKOV3 = conditions: Gynecologic cancer cell panel viability, ATPlite luminescence, 48 h; series mostly up to 57.5 µM
Outline: as §1

Tov-21-G = conditions: Gynecologic cancer cell panel viability, ATPlite luminescence, 48 h; series mostly up to 57.5 µM
Outline: as §1

Tov112D = conditions: Gynecologic cancer cell panel viability, ATPlite luminescence, 48 h; series mostly up to 57.5 µM
Outline: as §1
On the % scale 0 is the no-effect control and ±100 the full control effect.

CC1(C)CCC2(C(=O)OC3OCC(O)C(O)C3O)CCC3(C)C(=CCC4C5(C)CC(O)C(OC6OC(COC7OCC(O)C(O)C7O)C(O)C(O)C6O)C(C)(C)C5CCC43C)C2C1 (stereo not drawn)
inactive: activity change, negative = cytotoxicity (C33A) 7.41% [at 11.6 µM] | activity change, negative = cytotoxicity (CASKI) 17.9% [at 11.6 µM] | activity change, negative = cytotoxicity (Es-2) 5.97% [at 11.6 µM] | activity change, negative = cytotoxicity (HeLa) 7.08% [at 11.6 µM] | activity change, negative = cytotoxicity (Hek293T) -8.87% [at 11.6 µM] | activity change, negative = cytotoxicity (JEG-3) 11.8% [at 11.6 µM] | activity change, negative = cytotoxicity (OV90) 4.98% [at 11.6 µM] | activity change, negative = cytotoxicity (PA-1) 14.1% [at 11.6 µM] | activity change, negative = cytotoxicity (SKOV3) 12.7% [at 11.6 µM] | activity change, negative = cytotoxicity (Tov-21-G) 8.15% [at 11.6 µM] | activity change, negative = cytotoxicity (Tov112D) 7.12% [at 11.6 µM]

COc1ccc(N2CCOCC2)c2sc(NC(=O)N3CCC(C)(O)CC3)nc12
inactive: Potency (C33A) | Potency (CASKI) | Potency (Es-2) | Potency (HeLa) | Potency (Hek293T) | Potency (JEG-3) | Potency (OV90) | Potency (PA-1) | Potency (SKOV3) | Potency (Tov-21-G) | Potency (Tov112D)

O=C(O[C@H]1[C@@H]2C=CO[C@@H](O[C@@H]3O[C@H](CO)[C@@H](O)[C@H](O)[C@H]3O)[C@@H]2[C@@]2(CO)O[C@@H]12)c1ccccc1
inactive: Potency (C33A) | Potency (CASKI) | Potency (Es-2) | Potency (HeLa) | Potency (Hek293T) | Potency (JEG-3) | Potency (OV90) | Potency (PA-1) | Potency (SKOV3) | Potency (Tov-21-G) | Potency (Tov112D)

CC1=CC(=O)CC(C)(C)C1CCC(C)O[C@@H]1O[C@H](CO[C@@H]2OC[C@@H](O)[C@H](O)[C@H]2O)[C@@H](O)[C@H](O)[C@H]1O (stereo partly drawn)
inactive: Potency (C33A) | Potency (CASKI) | Potency (Es-2) | Potency (HeLa) | Potency (Hek293T) | Potency (JEG-3) | Potency (OV90) | Potency (PA-1) | Potency (SKOV3) | Potency (Tov-21-G) | Potency (Tov112D)

COC(=O)c1c(C)cc(OC(=O)c2c(C)cc(OC)cc2OC)cc1O[C@@H]1O[C@H](CO)[C@@H](O)[C@H](O)[C@H]1O
inactive: Potency (C33A) | Potency (CASKI) | Potency (Es-2) | Potency (HeLa) | Potency (Hek293T) | Potency (JEG-3) | Potency (OV90) | Potency (PA-1) | Potency (SKOV3) | Potency (Tov-21-G) | Potency (Tov112D)

C/C=C/C=C/[C@@H]1O[C@](O)([C@H](CC)C(=O)NC/C=C/C=C(\C)[C@@H](OC)[C@@H](C)C2OC(/C=C/C=C/C=C(\C)C(=O)c3c(O)cc[nH]c3=O)[C@H](O)[C@@H]2O)[C@H](O)[C@H](O)C1(C)C (stereo partly drawn)
inactive: Potency (C33A) | Potency (CASKI) | Potency (Es-2) | Potency (HeLa) | Potency (Hek293T) | Potency (JEG-3) | Potency (OV90) | Potency (PA-1) | Potency (SKOV3) | Potency (Tov-21-G) | Potency (Tov112D)

COc1c2ccoc2cc2oc(CO[C@@H]3O[C@H](CO)[C@@H](O)[C@H](O)[C@H]3O)cc(=O)c12
inactive: Potency (C33A) | Potency (CASKI) | Potency (Es-2) | Potency (HeLa) | Potency (Hek293T) | Potency (JEG-3) | Potency (OV90) | Potency (PA-1) | Potency (SKOV3) | Potency (Tov-21-G) | Potency (Tov112D)

C[C@@H]1C[C@@H]([C@@H](O)C(C)(C)O)O[C@H]2C[C@@]3(C)C(=C12)C[C@H](O)[C@H]1[C@@]2(C)CCC(=O)C(C)(C)C2CC[C@@]13C (stereo partly drawn)
inactive: Potency (C33A) | Potency (CASKI) | Potency (Es-2) | Potency (HeLa) | Potency (Hek293T) | Potency (JEG-3) | Potency (OV90) | Potency (PA-1) | Potency (SKOV3) | Potency (Tov-21-G) | Potency (Tov112D)

C[S+](CC[C@H](N)C(=O)[O-])C[C@H]1O[C@@H](n2cnc3c(N)ncnc32)[C@H](O)[C@@H]1O (stereo partly drawn)
inactive: Potency (C33A) | Potency (CASKI) | Potency (Es-2) | Potency (HeLa) | Potency (Hek293T) | Potency (JEG-3) | Potency (OV90) | Potency (PA-1) | Potency (SKOV3) | Potency (Tov-21-G) | Potency (Tov112D)

COC(=O)C[C@H]1[C@]2(C)C3=C(C)[C@H](c4ccoc4)C[C@H]3O[C@@H]2[C@H](OC(C)=O)C2[C@](C)(C(=O)OC)C=CC(=O)[C@@]21C (stereo partly drawn)
inactive: Potency (C33A) | Potency (CASKI) | Potency (Es-2) | Potency (HeLa) | Potency (Hek293T) | Potency (JEG-3) | Potency (OV90) | Potency (PA-1) | Potency (SKOV3) | Potency (Tov-21-G) | Potency (Tov112D)

CC1(C)CC2C(O)c3cocc3CC(C)(O)C2C1 (stereo not drawn)
inactive: Potency (C33A) | Potency (CASKI) | Potency (Es-2) | Potency (HeLa) | Potency (Hek293T) | Potency (JEG-3) | Potency (OV90) | Potency (PA-1) | Potency (SKOV3) | Potency (Tov-21-G) | Potency (Tov112D)

C[C@@H]1O[C@@H](O[C@H]2[C@H](O)[C@@H](O)[C@H](OC[C@H]3O[C@@H](OC(=O)[C@]45CCC(C)(C)C[C@H]4C4=CCC6[C@@]7(C)CC[C@H](O[C@@H]8OC[C@H](O)[C@H](O[C@@H]9O[C@H](CO)[C@@H](O)[C@H](O)[C@H]9O)[C@H]8O)[C@@](C)(CO)C7CC[C@@]6(C)[C@]4(C)CC5)[C@H](O)[C@@H](O)[C@@H]3O)O[C@@H]2CO)[C@H](O)[C@H](O)[C@H]1O (stereo partly drawn)
inactive: activity change, negative = cytotoxicity (C33A) 0.512% [at 6.55 µM] | activity change, negative = cytotoxicity (CASKI) -0.125% [at 6.55 µM] | activity change, negative = cytotoxicity (Es-2) -1.94% [at 6.55 µM] | activity change, negative = cytotoxicity (HeLa) 8.6% [at 6.55 µM] | activity change, negative = cytotoxicity (Hek293T) -5.57% [at 6.55 µM] | activity change, negative = cytotoxicity (JEG-3) 16.9% [at 6.55 µM] | activity change, negative = cytotoxicity (OV90) 13.6% [at 6.55 µM] | activity change, negative = cytotoxicity (PA-1) 8.25% [at 6.55 µM] | activity change, negative = cytotoxicity (SKOV3) 11.5% [at 6.55 µM] | activity change, negative = cytotoxicity (Tov-21-G) 8.55% [at 6.55 µM] | activity change, negative = cytotoxicity (Tov112D) -0.716% [at 6.55 µM]

CC12CCC(=O)C=C1C(O)CC1C2C(O)CC2(C)C1CC[C@]2(O)C(=O)CO (stereo partly drawn)
inactive: activity change, negative = cytotoxicity (C33A) 4.59% [at 11.6 µM] | activity change, negative = cytotoxicity (CASKI) -0.604% [at 11.6 µM] | activity change, negative = cytotoxicity (Es-2) 1.39% [at 11.6 µM] | activity change, negative = cytotoxicity (HeLa) 6.62% [at 11.6 µM] | activity change, negative = cytotoxicity (Hek293T) 5.48% [at 11.6 µM] | activity change, negative = cytotoxicity (JEG-3) 6.5% [at 11.6 µM] | activity change, negative = cytotoxicity (OV90) 9.39% [at 11.6 µM] | activity change, negative = cytotoxicity (PA-1) -1.22% [at 11.6 µM] | activity change, negative = cytotoxicity (SKOV3) -0.607% [at 11.6 µM] | activity change, negative = cytotoxicity (Tov-21-G) -3.93% [at 11.6 µM] | activity change, negative = cytotoxicity (Tov112D) 12.3% [at 11.6 µM]
